Results published in article PMC7862700, “An all-to-all approach to the identification of sequence-specific readers for epigenetic DNA modifications on cytosine”.

Columns and labels:
Assay in all cases: DAPPL (digital affinity profiling via proximity ligation, sequencing); 10 mM Tris-HCl pH 7.5, 50 mM NaCl, 1 mM DTT, 4% glycerol, room temperature, 30 min; GST-TFs on glutathione beads, 16-mer random dsDNA library, 0.1% formaldehyde crosslink after washing; high values mean tight binding
Conditions in all cases: protein: recombinant; tags: N-terminal GST; dsDNA, one strand shown
FLI1 = biological target: T1, FLI1 (Homo sapiens, UniProt Q01543 1-452)
T1 sequence: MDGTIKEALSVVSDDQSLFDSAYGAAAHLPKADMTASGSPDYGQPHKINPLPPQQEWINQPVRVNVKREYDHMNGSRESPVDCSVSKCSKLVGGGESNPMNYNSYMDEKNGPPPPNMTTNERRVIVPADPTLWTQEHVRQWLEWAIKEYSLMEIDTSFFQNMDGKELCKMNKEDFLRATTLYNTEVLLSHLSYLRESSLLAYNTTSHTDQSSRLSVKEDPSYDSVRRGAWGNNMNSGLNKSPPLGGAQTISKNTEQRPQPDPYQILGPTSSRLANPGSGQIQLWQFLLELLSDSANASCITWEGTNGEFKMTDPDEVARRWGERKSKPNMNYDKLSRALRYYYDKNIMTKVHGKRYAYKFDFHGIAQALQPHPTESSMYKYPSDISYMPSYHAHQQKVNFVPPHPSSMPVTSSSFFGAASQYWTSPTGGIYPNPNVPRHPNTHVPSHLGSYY
Procedure, shortened: (§1)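 Yeast served to express human transcription factors as GST fusions, which were then captured on glutathione beads and labelled with DNA barcodes. Pooled with a tag-only sample, they were incubated with 200 nmole of a 16-mer random double-stranded DNA library for 30 min at room temperature in Tris/NaCl/DTT/glycerol buffer, washed, crosslinked with 0.1% formaldehyde, ligated by proximity, amplified by PCR and sequenced. Dividing each hexamer's read frequency for a factor by its frequency for the tag-only sample gives the binding signal.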

ELK1 = biological target: T2, ELK1 (Homo sapiens, UniProt P19419 1-428)
T2 sequence: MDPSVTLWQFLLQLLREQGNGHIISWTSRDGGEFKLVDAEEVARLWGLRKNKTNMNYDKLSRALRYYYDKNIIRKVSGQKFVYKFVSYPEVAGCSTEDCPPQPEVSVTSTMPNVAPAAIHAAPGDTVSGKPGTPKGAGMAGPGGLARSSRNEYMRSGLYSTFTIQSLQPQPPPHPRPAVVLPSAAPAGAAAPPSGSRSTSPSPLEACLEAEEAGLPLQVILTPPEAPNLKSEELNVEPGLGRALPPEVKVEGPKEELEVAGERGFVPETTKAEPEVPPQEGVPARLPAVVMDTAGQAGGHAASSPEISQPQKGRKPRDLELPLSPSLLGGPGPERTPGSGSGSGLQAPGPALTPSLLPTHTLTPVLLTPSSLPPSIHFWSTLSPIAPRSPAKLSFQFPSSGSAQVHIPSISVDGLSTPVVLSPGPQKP
Procedure, shortened: as §1

GABPA = biological target: T3, GABPA (Homo sapiens, UniProt Q06546 1-454)
T3 sequence: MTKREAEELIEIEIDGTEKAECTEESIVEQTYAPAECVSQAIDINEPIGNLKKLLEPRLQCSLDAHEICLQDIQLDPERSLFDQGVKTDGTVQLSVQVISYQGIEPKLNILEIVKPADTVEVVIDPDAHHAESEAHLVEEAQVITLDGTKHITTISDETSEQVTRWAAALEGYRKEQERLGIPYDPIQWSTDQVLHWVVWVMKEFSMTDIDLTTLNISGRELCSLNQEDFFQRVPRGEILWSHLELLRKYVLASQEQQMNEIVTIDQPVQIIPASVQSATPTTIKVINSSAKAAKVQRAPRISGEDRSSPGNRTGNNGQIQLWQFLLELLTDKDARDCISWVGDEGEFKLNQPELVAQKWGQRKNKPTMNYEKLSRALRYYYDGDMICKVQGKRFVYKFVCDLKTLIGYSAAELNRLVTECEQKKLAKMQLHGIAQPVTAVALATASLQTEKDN
Procedure, shortened: as §1

ELF1 = ELF1 (Homo sapiens, UniProt P32519 1-619)
Procedure, shortened: as §1

EHF = biological target: T4, EHF (Homo sapiens, UniProt Q9NZC4 1-300)
T4 sequence: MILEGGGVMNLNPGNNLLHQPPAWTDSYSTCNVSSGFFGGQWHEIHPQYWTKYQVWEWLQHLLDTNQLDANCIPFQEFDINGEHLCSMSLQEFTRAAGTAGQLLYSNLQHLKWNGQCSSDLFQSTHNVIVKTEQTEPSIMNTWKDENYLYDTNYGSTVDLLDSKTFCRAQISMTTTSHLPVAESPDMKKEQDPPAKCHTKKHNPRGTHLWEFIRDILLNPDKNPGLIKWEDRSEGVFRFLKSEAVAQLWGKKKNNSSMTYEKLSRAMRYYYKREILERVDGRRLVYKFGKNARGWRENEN
Procedure, shortened: as §1

ELK3 = biological target: T5, ELK3 (Homo sapiens, UniProt P41970 1-407)
T5 sequence: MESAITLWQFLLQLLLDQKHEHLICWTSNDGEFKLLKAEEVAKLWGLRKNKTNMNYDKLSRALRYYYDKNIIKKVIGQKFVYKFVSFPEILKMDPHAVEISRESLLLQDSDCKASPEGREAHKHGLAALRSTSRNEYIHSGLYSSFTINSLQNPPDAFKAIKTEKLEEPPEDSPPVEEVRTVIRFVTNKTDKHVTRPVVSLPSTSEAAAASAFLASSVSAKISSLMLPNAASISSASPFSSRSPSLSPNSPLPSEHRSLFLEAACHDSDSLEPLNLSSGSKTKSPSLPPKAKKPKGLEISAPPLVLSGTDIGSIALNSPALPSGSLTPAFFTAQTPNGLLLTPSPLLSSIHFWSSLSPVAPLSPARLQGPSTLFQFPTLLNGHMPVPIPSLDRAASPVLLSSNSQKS
Procedure, shortened: as §1

SPI1 = SPI1 (Homo sapiens, UniProt P17947 1-270)
Procedure, shortened: as §1

SPIB = SPIB (Homo sapiens, UniProt Q01892 1-262)
Procedure, shortened: as §1

ERG = biological target: T6, ERG (Homo sapiens, UniProt P11308 1-479)
T6 sequence: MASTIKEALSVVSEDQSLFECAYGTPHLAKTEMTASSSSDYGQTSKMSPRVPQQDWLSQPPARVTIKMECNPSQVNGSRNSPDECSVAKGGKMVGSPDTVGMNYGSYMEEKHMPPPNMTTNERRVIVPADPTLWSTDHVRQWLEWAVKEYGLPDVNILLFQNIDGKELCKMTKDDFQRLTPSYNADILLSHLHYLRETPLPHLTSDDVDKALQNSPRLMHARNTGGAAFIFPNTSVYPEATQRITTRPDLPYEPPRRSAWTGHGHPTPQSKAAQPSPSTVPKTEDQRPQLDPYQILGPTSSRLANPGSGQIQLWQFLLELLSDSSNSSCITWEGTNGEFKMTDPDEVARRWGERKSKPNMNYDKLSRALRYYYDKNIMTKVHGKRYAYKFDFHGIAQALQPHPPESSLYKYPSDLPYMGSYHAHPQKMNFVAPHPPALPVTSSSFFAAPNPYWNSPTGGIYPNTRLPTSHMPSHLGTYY
Procedure, shortened: as §1

Sequence of SPIB (Q01892 whole entry): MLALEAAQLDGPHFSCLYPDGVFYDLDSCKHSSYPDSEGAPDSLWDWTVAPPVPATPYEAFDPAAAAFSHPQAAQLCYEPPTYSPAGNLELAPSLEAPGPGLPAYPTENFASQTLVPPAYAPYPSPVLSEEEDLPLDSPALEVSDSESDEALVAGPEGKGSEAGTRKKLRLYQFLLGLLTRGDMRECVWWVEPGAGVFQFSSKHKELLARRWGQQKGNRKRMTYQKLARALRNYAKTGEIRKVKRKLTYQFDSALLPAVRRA
Sequence of ELF1 (P32519 whole entry): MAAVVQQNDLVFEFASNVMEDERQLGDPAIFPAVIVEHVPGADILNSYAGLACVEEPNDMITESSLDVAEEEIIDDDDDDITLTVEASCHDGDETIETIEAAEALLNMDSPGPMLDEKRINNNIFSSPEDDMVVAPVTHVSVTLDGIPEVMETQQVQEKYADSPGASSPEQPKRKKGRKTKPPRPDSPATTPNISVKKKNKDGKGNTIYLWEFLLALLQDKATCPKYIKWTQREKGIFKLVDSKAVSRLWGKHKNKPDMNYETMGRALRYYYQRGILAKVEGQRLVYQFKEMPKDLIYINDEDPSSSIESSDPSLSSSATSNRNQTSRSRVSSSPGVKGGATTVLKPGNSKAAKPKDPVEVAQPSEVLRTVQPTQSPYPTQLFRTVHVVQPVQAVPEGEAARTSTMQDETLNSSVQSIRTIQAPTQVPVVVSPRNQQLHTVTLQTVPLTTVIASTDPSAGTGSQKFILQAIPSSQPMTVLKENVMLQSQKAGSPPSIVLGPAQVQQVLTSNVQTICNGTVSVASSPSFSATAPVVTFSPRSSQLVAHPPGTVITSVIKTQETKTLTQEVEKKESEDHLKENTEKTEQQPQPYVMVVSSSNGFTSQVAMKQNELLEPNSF

Sequence | binding signal (FLI1) | binding signal (ELK1) | binding signal (GABPA) | binding signal (ELF1) | binding signal (EHF) | binding signal (ELK3) | binding signal (SPI1) | binding signal (SPIB) | binding signal (ERG)
TAGCGA | 1.1 fold enrichment (6-mer frequency, TF over GST control) | 1.01 fold enrichment (6-mer frequency, TF over GST control) | 1.18 fold enrichment (6-mer frequency, TF over GST control) | 1.03 fold enrichment (6-mer frequency, TF over GST control) | 1.03 fold enrichment (6-mer frequency, TF over GST control) | 1.08 fold enrichment (6-mer frequency, TF over GST control) |  |  | 
CGATGA | 1.01 fold enrichment (6-mer frequency, TF over GST control) | 1.09 fold enrichment (6-mer frequency, TF over GST control) | 1.05 fold enrichment (6-mer frequency, TF over GST control) | 1.11 fold enrichment (6-mer frequency, TF over GST control) | 1.08 fold enrichment (6-mer frequency, TF over GST control) | 1.09 fold enrichment (6-mer frequency, TF over GST control) | 1.06 fold enrichment (6-mer frequency, TF over GST control) | 1.01 fold enrichment (6-mer frequency, TF over GST control) | 
ACAGAT | 1.02 fold enrichment (6-mer frequency, TF over GST control) | 1.1 fold enrichment (6-mer frequency, TF over GST control) |  | 1.02 fold enrichment (6-mer frequency, TF over GST control) | 1.03 fold enrichment (6-mer frequency, TF over GST control) |  |  |  | 1.07 fold enrichment (6-mer frequency, TF over GST control)
TGAGCT | 1.15 fold enrichment (6-mer frequency, TF over GST control) | 1.08 fold enrichment (6-mer frequency, TF over GST control) | 1.05 fold enrichment (6-mer frequency, TF over GST control) | 1.02 fold enrichment (6-mer frequency, TF over GST control) | 1.16 fold enrichment (6-mer frequency, TF over GST control) | 1.05 fold enrichment (6-mer frequency, TF over GST control) |  |  | 
TCAGCA | 1.08 fold enrichment (6-mer frequency, TF over GST control) | 1.02 fold enrichment (6-mer frequency, TF over GST control) | 1.06 fold enrichment (6-mer frequency, TF over GST control) | 1.04 fold enrichment (6-mer frequency, TF over GST control) | 1.09 fold enrichment (6-mer frequency, TF over GST control) | 1.07 fold enrichment (6-mer frequency, TF over GST control) | 1.02 fold enrichment (6-mer frequency, TF over GST control) | 1.01 fold enrichment (6-mer frequency, TF over GST control) | 
CTCGTG | 1.19 fold enrichment (6-mer frequency, TF over GST control) | 1.09 fold enrichment (6-mer frequency, TF over GST control) | 1.28 fold enrichment (6-mer frequency, TF over GST control) | 1.16 fold enrichment (6-mer frequency, TF over GST control) | 1.07 fold enrichment (6-mer frequency, TF over GST control) | 1.11 fold enrichment (6-mer frequency, TF over GST control) |  | 1.05 fold enrichment (6-mer frequency, TF over GST control) | 
TATTAG | 1.05 fold enrichment (6-mer frequency, TF over GST control) | 1.03 fold enrichment (6-mer frequency, TF over GST control) |  |  | 1.02 fold enrichment (6-mer frequency, TF over GST control) | 1.18 fold enrichment (6-mer frequency, TF over GST control) | 1.09 fold enrichment (6-mer frequency, TF over GST control) |  | 1.07 fold enrichment (6-mer frequency, TF over GST control)
GTGGCT | 1.23 fold enrichment (6-mer frequency, TF over GST control) |  | 1.27 fold enrichment (6-mer frequency, TF over GST control) | 1.11 fold enrichment (6-mer frequency, TF over GST control) | 1.22 fold enrichment (6-mer frequency, TF over GST control) |  | 1.3 fold enrichment (6-mer frequency, TF over GST control) | 1.18 fold enrichment (6-mer frequency, TF over GST control) | 1.19 fold enrichment (6-mer frequency, TF over GST control)
CATCGA | 1.12 fold enrichment (6-mer frequency, TF over GST control) |  |  | 1.12 fold enrichment (6-mer frequency, TF over GST control) | 1.16 fold enrichment (6-mer frequency, TF over GST control) | 1.03 fold enrichment (6-mer frequency, TF over GST control) | 1.09 fold enrichment (6-mer frequency, TF over GST control) | 1.03 fold enrichment (6-mer frequency, TF over GST control) | 
TCATCG | 1.12 fold enrichment (6-mer frequency, TF over GST control) |  |  | 1.01 fold enrichment (6-mer frequency, TF over GST control) | 1.05 fold enrichment (6-mer frequency, TF over GST control) | 1.02 fold enrichment (6-mer frequency, TF over GST control) |  | 1.13 fold enrichment (6-mer frequency, TF over GST control) | 
GAAAAC | 1.04 fold enrichment (6-mer frequency, TF over GST control) |  | 1.05 fold enrichment (6-mer frequency, TF over GST control) | 1.06 fold enrichment (6-mer frequency, TF over GST control) | 1.09 fold enrichment (6-mer frequency, TF over GST control) |  | 1.07 fold enrichment (6-mer frequency, TF over GST control) | 1 fold enrichment (6-mer frequency, TF over GST control) | 1.09 fold enrichment (6-mer frequency, TF over GST control)
TGCTGT | 1.03 fold enrichment (6-mer frequency, TF over GST control) | 1 fold enrichment (6-mer frequency, TF over GST control) |  | 1.09 fold enrichment (6-mer frequency, TF over GST control) | 1.13 fold enrichment (6-mer frequency, TF over GST control) |  |  | 1 fold enrichment (6-mer frequency, TF over GST control) | 
AAGGCT | 1.03 fold enrichment (6-mer frequency, TF over GST control) |  | 1.12 fold enrichment (6-mer frequency, TF over GST control) | 1.1 fold enrichment (6-mer frequency, TF over GST control) | 1.02 fold enrichment (6-mer frequency, TF over GST control) | 1.1 fold enrichment (6-mer frequency, TF over GST control) |  | 1.01 fold enrichment (6-mer frequency, TF over GST control) | 
TTTGAG | 1.13 fold enrichment (6-mer frequency, TF over GST control) |  | 1.28 fold enrichment (6-mer frequency, TF over GST control) | 1.13 fold enrichment (6-mer frequency, TF over GST control) | 1.09 fold enrichment (6-mer frequency, TF over GST control) |  | 1.16 fold enrichment (6-mer frequency, TF over GST control) | 1.12 fold enrichment (6-mer frequency, TF over GST control) | 1.05 fold enrichment (6-mer frequency, TF over GST control)
TGAAAA | 1.06 fold enrichment (6-mer frequency, TF over GST control) | 1.03 fold enrichment (6-mer frequency, TF over GST control) |  | 1.04 fold enrichment (6-mer frequency, TF over GST control) | 1.08 fold enrichment (6-mer frequency, TF over GST control) |  | 1.23 fold enrichment (6-mer frequency, TF over GST control) |  | 
